Assay results published in PubChem BioAssay (NCI).
Compounds without any hit were thinned out: in the full panel of roughly 83,000, 20% have a hit.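 Values shown are percent growth following 48 h exposure of cells in 96-well plates to a single concentration of compound; below 10 was considered active.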 Unmarked numbers belong to inactive results.

These compounds were tested on OVCAR-4 ovarian (assay: NCI-60 one-dose screen, 48 h (100 = growth as untreated, 0 = no growth, -100 = all killed)). Details: 10 µM unless noted.

SMILES | growth
COC(=O)CCC(=O)C(=O)OC | 47.8% [10 mM]
COC(C(=O)[C@@H](O)[C@@H](C)O)[C@@H]1Cc2cc3cc(O[C@H]4C[C@@H](O[C@H]5C[C@@H](O)[C@H](O)C(C)O5)[C@H](O)C(C)O4)cc(O)c3c(O)c2C(=O)[C@H]1O[C@H]1C[C@@H](O[C@H]2C[C@@H](O[C@H]3C[C@@H](OC)[C@H](O)C(C)O3)[C@@H](O)C(C)O2)[C@H](O)C(C)O1 (stereo partly specified) | 64.5%
CC(C)N1CCN(Cc2ccc3c(NNC(=O)c4ccccc4)nc4cc(F)ccc4n23)CC1 | 21.2%

What follows are compounds tested on SK-OV-3 ovarian in the same assay as above. Details: 10 µM unless noted.

SMILES | growth [%]
O=c1oc2ccc([N+](=O)[O-])cc2cc1Br | 106
O=C1/C(=C/c2ccccc2Br)COc2ccc(O)c(O)c21 | 74.7
COc1cc2c(c(OC)c1OC)-c1ccc(OC)c(=O)cc1[C@@H](NC(=O)CCl)CC2 | 15.5
CCCCNc1ccc(C#N)c(OCCN(CC)CC)c1 | 102
O=C(c1ccccc1)C1C(=O)N2C(=S)N(c3ccccc3)C(=O)C2C1c1ccc(Cl)cc1 (stereo unspecified) | 88
CCOc1ccc(NC(=O)CSc2oc(-c3ccccc3)nc2S(=O)(=O)c2ccc(F)cc2)cc1 | 77.5
COc1cc(-n2cc(-c3cc(O)c(C/C=C(\C)CCC=C(C)C)c(O)c3)nn2)cc2c1O[C@]1(C)CC[C@@H](O)C(C)(C)[C@H]1C2 | 34.8
CCOC(=O)/C=C1\S/C(=N\Nc2cc(=O)[nH]c3ccc(Cl)cc23)N(c2ccccc2)C1=O | 102
